Measured values published in ChEMBL document CHEMBL1961873, “Compounds: GSK PKIS; Assays: Nanosyn kinase panel” (2012).
Where “and” joins values, the source holds several entries; their conditions need not be identical. Identical values can stand only once.

Legend:
[1] = target: T1, Serine/threonine-protein kinase D2 (Homo sapiens) (UniProt Q9BZL6); settings: at 1 µM;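 further: mean value of PRKD2 inhibition, from the GSK PKIS screening panel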
T1 sequence (whole entry): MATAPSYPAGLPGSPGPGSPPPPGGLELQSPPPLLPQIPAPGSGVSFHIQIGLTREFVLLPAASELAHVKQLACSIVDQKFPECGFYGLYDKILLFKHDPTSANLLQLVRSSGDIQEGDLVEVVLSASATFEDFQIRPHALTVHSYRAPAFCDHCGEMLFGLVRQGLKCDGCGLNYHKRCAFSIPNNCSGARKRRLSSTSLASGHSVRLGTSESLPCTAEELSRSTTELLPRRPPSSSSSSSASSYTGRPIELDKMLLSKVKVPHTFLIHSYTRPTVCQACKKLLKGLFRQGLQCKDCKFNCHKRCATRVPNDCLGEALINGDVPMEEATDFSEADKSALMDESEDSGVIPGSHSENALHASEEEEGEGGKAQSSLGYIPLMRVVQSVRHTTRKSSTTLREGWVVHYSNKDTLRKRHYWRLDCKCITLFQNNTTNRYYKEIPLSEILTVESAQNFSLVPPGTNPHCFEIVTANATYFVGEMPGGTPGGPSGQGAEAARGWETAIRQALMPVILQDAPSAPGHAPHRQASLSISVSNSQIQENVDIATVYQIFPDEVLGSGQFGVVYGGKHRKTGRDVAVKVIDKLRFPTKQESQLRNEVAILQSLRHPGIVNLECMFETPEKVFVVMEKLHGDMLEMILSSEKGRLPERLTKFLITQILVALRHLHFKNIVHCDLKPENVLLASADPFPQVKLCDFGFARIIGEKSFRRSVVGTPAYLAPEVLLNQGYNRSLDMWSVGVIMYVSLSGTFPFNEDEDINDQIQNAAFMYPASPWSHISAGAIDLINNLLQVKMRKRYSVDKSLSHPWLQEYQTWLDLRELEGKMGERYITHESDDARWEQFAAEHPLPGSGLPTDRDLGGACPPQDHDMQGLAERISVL

[2] = target: T2, Serine/threonine-protein kinase D3 (Homo sapiens) (UniProt O94806); settings: at 0.1 µM
T2 sequence (whole entry): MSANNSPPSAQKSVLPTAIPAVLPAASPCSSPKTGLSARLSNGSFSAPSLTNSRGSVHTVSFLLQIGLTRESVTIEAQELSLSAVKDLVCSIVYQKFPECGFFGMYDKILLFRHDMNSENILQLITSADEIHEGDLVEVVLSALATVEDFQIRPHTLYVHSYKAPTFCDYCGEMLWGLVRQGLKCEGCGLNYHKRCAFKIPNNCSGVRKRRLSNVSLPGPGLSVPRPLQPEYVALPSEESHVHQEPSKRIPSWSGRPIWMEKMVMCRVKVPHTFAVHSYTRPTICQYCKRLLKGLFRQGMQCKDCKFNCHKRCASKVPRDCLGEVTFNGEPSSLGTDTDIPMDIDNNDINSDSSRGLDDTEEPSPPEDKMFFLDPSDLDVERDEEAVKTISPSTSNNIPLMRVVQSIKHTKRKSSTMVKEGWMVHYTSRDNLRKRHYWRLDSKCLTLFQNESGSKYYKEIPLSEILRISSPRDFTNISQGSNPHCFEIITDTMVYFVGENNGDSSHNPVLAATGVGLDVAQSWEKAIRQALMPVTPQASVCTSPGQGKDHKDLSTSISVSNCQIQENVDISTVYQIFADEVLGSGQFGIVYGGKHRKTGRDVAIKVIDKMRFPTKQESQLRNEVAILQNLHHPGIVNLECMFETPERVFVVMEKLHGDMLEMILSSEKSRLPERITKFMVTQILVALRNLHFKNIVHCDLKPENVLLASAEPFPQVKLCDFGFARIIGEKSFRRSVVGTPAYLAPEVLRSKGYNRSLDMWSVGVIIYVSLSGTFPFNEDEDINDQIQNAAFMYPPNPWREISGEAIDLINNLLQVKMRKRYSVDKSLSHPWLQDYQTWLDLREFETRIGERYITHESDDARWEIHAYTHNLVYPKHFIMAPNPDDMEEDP

[3] = target: T2, Serine/threonine-protein kinase D3 (Homo sapiens); settings: at 1 µM
[4] = target: T3, cGMP-dependent protein kinase 1 (Homo sapiens) (UniProt Q13976); settings: at 0.1 µM
T3 sequence (whole entry): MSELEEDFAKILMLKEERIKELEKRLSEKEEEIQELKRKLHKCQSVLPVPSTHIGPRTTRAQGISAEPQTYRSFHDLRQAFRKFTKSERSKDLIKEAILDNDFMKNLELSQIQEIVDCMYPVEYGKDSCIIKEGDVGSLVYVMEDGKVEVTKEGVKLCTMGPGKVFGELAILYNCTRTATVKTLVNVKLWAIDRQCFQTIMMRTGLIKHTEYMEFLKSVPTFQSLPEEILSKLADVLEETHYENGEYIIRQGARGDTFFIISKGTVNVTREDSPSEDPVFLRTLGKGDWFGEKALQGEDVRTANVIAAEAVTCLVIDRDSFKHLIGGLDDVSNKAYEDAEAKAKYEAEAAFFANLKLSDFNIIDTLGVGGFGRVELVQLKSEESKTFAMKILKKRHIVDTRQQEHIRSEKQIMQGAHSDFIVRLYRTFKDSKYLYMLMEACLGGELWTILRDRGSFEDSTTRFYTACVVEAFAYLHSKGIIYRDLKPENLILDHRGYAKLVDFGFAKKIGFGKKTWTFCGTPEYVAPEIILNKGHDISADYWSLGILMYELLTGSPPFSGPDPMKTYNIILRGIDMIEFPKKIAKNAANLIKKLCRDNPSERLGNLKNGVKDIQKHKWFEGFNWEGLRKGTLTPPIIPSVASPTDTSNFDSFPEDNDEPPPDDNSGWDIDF

[5] = target: T3, cGMP-dependent protein kinase 1 (Homo sapiens); settings: at 1 µM
[6] = target: T4, cGMP-dependent protein kinase 2 (Homo sapiens) (UniProt Q13237); settings: at 0.1 µM
T4 sequence (whole entry): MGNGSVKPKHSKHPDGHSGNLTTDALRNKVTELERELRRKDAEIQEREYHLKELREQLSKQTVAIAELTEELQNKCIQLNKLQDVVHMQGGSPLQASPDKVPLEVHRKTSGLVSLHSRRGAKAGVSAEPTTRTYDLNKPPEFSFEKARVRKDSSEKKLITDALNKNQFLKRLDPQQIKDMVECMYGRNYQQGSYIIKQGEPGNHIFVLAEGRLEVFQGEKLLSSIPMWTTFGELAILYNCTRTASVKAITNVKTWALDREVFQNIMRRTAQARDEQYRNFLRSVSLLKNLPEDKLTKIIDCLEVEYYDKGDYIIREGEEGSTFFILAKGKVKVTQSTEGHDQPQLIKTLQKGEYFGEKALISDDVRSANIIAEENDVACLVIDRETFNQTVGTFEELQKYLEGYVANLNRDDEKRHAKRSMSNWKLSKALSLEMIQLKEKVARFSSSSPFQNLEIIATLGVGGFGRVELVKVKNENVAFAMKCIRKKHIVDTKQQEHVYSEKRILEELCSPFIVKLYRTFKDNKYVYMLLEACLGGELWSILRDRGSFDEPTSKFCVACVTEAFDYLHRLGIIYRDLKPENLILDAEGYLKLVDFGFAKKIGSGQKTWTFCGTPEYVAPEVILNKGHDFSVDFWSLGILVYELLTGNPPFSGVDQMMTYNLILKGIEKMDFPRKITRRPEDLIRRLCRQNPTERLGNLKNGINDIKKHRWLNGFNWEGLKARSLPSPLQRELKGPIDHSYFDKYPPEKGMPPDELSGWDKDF

[7] = target: T4, cGMP-dependent protein kinase 2 (Homo sapiens); settings: at 1 µM
[8] = target: T5, cAMP-dependent protein kinase catalytic subunit PRKX (Homo sapiens) (UniProt P51817); settings: at 0.1 µM
T5 sequence (whole entry): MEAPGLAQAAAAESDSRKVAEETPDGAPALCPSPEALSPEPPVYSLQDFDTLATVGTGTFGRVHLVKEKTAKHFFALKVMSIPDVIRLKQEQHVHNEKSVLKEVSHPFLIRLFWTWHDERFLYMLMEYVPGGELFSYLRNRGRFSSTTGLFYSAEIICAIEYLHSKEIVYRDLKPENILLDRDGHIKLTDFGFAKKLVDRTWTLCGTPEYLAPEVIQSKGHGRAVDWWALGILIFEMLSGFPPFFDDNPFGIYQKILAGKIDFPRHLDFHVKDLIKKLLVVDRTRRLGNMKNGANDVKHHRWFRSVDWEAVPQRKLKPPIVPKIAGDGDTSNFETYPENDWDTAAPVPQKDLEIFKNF

[9] = target: T5, cAMP-dependent protein kinase catalytic subunit PRKX (Homo sapiens); settings: at 1 µM
[10] = target: Rho-associated protein kinase 1 (Homo sapiens) (UniProt Q13464); settings: at 0.1 µM;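 further: values are mean percent inhibition of ROCK1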
Chain of Rho-associated protein kinase 1 (Homo sapiens) (Q13464 2-1354 limits assumed): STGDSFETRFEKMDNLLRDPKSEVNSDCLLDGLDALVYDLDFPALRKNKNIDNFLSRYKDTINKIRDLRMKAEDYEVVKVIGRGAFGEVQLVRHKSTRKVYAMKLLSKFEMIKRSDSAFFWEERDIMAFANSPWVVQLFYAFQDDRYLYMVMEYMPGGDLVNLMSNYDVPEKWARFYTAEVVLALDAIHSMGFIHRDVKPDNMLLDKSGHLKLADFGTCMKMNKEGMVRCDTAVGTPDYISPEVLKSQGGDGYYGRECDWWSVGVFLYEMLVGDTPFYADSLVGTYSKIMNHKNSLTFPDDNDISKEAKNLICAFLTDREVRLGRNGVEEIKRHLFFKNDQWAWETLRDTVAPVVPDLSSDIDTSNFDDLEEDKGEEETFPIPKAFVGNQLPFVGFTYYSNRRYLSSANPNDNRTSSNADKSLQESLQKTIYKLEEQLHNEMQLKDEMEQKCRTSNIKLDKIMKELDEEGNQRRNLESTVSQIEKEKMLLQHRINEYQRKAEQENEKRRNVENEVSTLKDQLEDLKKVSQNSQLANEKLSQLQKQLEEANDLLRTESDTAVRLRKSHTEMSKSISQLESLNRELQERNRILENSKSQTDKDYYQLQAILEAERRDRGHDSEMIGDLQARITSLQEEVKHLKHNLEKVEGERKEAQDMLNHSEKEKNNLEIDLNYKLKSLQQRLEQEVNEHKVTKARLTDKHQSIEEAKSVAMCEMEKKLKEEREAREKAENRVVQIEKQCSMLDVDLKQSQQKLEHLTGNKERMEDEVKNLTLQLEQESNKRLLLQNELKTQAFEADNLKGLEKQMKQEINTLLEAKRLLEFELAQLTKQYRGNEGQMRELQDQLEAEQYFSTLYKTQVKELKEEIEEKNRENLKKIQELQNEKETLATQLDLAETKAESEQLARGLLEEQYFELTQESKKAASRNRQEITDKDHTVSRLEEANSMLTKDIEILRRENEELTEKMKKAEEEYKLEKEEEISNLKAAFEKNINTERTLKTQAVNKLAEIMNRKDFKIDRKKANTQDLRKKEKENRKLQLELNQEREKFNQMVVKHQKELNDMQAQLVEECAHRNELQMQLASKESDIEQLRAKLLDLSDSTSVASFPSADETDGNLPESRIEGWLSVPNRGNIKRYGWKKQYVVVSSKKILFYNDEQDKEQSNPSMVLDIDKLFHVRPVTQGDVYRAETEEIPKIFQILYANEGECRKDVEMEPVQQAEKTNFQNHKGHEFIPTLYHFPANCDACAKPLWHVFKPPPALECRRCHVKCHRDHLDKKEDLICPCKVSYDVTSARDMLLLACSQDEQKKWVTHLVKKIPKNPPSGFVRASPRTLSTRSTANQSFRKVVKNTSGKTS

Compound | inhibition [1] | inhibition [2] | inhibition [3] | inhibition [4] | inhibition [5] | inhibition [6] | inhibition [7] | inhibition [8] | inhibition [9] | inhibition [10]
NS(=O)(=O)c1ccc(N/N=C2\C(=O)Nc3ccc(C(=O)NCc4ccncc4)cc32)cc1 | 18.5% | 4.33% | 16.4% | 5% | 19.3% | 5.42% | 18.4% | 6.16% | 15.5% | 0.63%
COc1cccc(-n2ncc3c(N/N=C/c4ccc(C(=O)NCCN(C)C)cc4)ncnc32)c1 | 6.33% | 2.63% | 4.71% | 2.79% | 1.97% | 4.28% | 20.5% | 1.32% | 5.04% | 3.7%
c1cnn2ncc(-c3ccnc(NCCCN4CCOCC4)n3)c2c1 | 5.4% | 3.94% | 5% | 3.07% | 8.93% | 3.44% | 4.91% | 1.06% | 3.97% | 2.01%
COc1ccc(-c2nn3ncccc3c2-c2ccnc(Nc3ccc(F)c(F)c3)n2)cc1 | 5.42% | 4.4% | 5.09% | 2.68% | 3.58% | 5.81% | 5.3% | 3.54% | 8.39% | 1.21%
CN1CCC(C(=O)Nc2n[nH]c3nc(-c4ccc(O)cc4)c(Br)cc23)CC1 | 4.6% and 3.02% | 1.49% and 1.43% | 3.3% and 2.68% | 2.6% and 0.38% | 8.03% and 6.39% | 2.67% and 0.36% | 8.41% and 4.33% | 3.06% and 1.23% | 6.6% and 1.62% | 1.28% and -0.29%
COC(=O)Nc1nc2ccc(Oc3ccc(NC(=O)Nc4cc(C(F)(F)F)ccc4F)cc3)cc2s1 | 1.09% | 0.52% | 0.53% | 1.65% | 2.05% | 1.07% | 1.92% | 0.15% | -0.17% | 0.74%
CNC(=O)c1sc(-n2cnc3cc(OC)c(OC)cc32)cc1OCc1ccccc1C(F)(F)F | 4.27% | 4.09% | 4.54% | 2.58% | 2.12% | 1.27% | 1.38% | 2.66% | 1.17% | 0.61%
CS(=O)(=O)CCNCc1ccoc1-c1ccc2ncnc(Nc3ccc(OCc4ccccc4)cc3)c2c1 | 1.7% | 0.9% | 1.39% | -0.04% | 0.54% | -0.54% | -1.25% | 0.33% | -0.34% | -1.21%
CCN1CCC(C(=O)Nc2n[nH]c3nnc(-c4cccc(F)c4F)cc23)CC1 | 0.06% | -0.39% | -0.3% | 0.16% | 0.21% | -1.12% | 0.85% | 0.8% | 0.57% | -0.76%
COc1cc(N2CCN(C(C)C)CC2)ccc1Nc1nc(Nc2cccc3ncccc23)c2cc[nH]c2n1 | 4.37% | -0.78% | 4.56% | -1.01% | 2.36% | 0.84% | 0.42% | 0.02% | -0.18% | 0.12%
Cc1cc(O)cc(C)c1/C=C/c1cncc(C(=O)OC(C)(C)C)c1 | 1.78% | 2.12% | 2.64% | 3.26% | 3.58% | 1.21% | 2.65% | 3.57% | 6.36% | 2.92%
CS(=O)(=O)Nc1ccc(-c2cc(-c3ccccc3)cc(C(N)=O)c2N)cc1 | 1.14% | 1.65% | 2.57% | 2.68% | 2.84% | 1.37% | 2.4% | 1.16% | 1.26% | 1.5%
O=C1Nc2ccccc2/C1=C1\CCc2cc(O)ccc21 | 15.4% | 6.3% | 11.8% | 3.61% | 8.21% | 4.25% | 16.7% | 2.86% | 3.03% | 1.2%
CS(=O)(=O)Nc1ccc(-c2ccc3c(NC(=O)C4CC4)n[nH]c3c2)cc1 | 5.01% | 3.46% | 6.13% | 2.24% | 3.26% | 1.29% | 2.97% | 1.03% | -0.97% | 0.87%
Fc1cccc(COc2ccc(Nc3ncncc3C#Cc3ccccc3)cc2Cl)c1 | 6.54% | 6.12% | 5.73% | 3.8% | 4.39% | 3.39% | 3.87% | 2.56% | 5.39% | 1.15%
